Assay results reported in PubChem BioAssay (NCATS).
Inconclusive results are not listed. Unmarked numbers belong to inactive results. Activity calls are given as the source filed them. Calls come from the whole dose curve; as a rule, active = well fitted inhibition curve with a large enough effect; inconclusive = small, poorly fitted or top-dose-only effect; inactive = flat fitted curve, though single readings scatter.

These compounds were tested against Calcium and integrin-binding protein 1 (Homo sapiens) (UniProt Q99828) (assay: Primary qHTS for Identification of Calcium Integrin Binding Protein 1 (CIB1) Competitor (AID 1508620;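 note: GST tagged CIB1 binding a fluorescein labelled alphaIIb integrin peptide tracer; top concentration of the series differs between compounds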)). Settings: CIB1-GST / FITC-alphaIIb peptide fluorescence polarization; series mostly up to 114 µM; activity change, negative = inhibition: at the top concentration.
In short: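 Fluorescence polarization competition: CIB1-GST (1 uM final) preincubated with compound 15 min at room temperature, then FITC-labeled alphaIIb peptide (100 nM final) added for another 15 min. Polarization read at Ex 480/Em 540.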
% is set by controls: 0 for no effect and ±100 for the full control effect.

Chain of Calcium and integrin-binding protein 1 (Homo sapiens) (Q99828 whole entry, looked up): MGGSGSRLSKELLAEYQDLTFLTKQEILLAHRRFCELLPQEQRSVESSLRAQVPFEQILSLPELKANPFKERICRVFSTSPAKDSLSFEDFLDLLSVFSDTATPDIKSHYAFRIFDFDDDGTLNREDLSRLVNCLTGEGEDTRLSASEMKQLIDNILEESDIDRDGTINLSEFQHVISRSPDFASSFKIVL

SMILES	activity change, negative = inhibition	Potency
Cc1ccnc(NC(=S)NCCNc2cccc(C(F)(F)F)c2)c1	-4.66%	
FC(F)(F)c1ccccc1-c1nc(NCc2ccccc2)c2ccccc2n1	1.56%	
C#CCOc1cc(C2=Nn3c(nnc3-c3ccc(OCC(C)=O)cc3)SC2)ccc1OC	-2.47%	
CCOC(=O)C1CCN(c2ccc(NCc3ccc(-c4ccc(C#N)cc4)o3)cc2)CC1	-6.55%	
Cc1cc(C)nc(NC(=S)N2CCN(c3nccs3)CC2)c1		inactive
O=C1Nc2ccccc2/C1=C\c1cc(F)c(O)c(F)c1	-4.14%	
NC(=O)C1CCN(c2ncc(-c3ccc(Br)cc3)s2)CC1	-4.62%	
O=C(Nc1ccc(Cl)c(C(F)(F)F)c1)Nc1nnc(-c2cccnc2)s1	3.39%	
Cc1nnc(-c2cnn(C)c2N)n1CCCc1ccccc1	1.86%	
CC(C)Oc1cccc(-c2csc(N3CCC(C(N)=O)CC3)n2)c1	1.35% [at 384 µM]	
COc1ccc(-c2ccc(CNc3ccc(N4CCN(C(=O)OC(C)(C)C)CC4)cc3)o2)cc1	0.961%	
Fc1ccccc1-c1ccc(Nc2nc(-c3ccncc3)nc3ccccc23)cc1F	8.17%	
O=C(O)c1ccc2c(c1)C(=O)N([C@H](Cc1c3ccccc3cc3ccccc13)C(=O)O)C2=O	-2.03%	
COc1ccc(C(=O)N(Cc2ccccc2)Cc2ccco2)c(O)c1	-8.23%	
Cc1cc(C)nc(NC(=S)N2CCN(c3cccc(S(C)=O)c3)CC2)c1 (stereo not given)	-26.6%	
Cc1cc2c(s1)c1cnn(Cc3ccc4ccccc4c3)c(=O)c1n2C	1.5%	
COc1ccc(C(=O)N(Cc2ccco2)Cc2cccs2)c(O)c1	-9.63%	
C[n+]1cc(C(O)(c2ccccc2)c2ccccc2)n2ccccc21	2.91%	
O=C(CN1C(=O)N/C(=C\c2cccn2-c2cccc(C(=O)O)c2)C1=O)Nc1cccc(Cl)c1	1.99%	
O=C(NC1CCCc2c1cnn2-c1ccc(F)cc1F)c1ccccc1 (stereo not given)	3.46%	

SMILES	activity change, negative = inhibition	Potency
Nc1ccc(C(=O)Nc2ccc(-c3nc4ccccc4[nH]3)cc2)cc1Cl	0.18%	
N#Cc1ccc(-c2ccc(CNc3ccc(N4CCOCC4)cc3)cn2)cc1	-9.84%	
Cc1cc(NS(=O)(=O)c2cc3c(cc2F)NC(=O)CC3)ccc1F		inactive
CCC(C)N(C)C(=O)Cn1nc(-c2ccc(C)cc2)ccc1=O (stereo not given)	-2.83%	
Oc1ccc(CNc2cc(C(F)(F)F)ccn2)c2cccnc12	-0.856%	
COc1ccc(C2Nc3ccccc3C(=O)N2CCc2ccccc2)cc1COc1ccc(NC(C)=O)cc1 (stereo not given)	0.0291%	
O=C1CCCC2=C1C(c1[nH]ncc1Cl)N=C(Nc1nc3c(Cl)cccc3o1)N2 (stereo not given)	-2.81%	
Cn1nnnc1Sc1ncnc2scc(-c3ccc(Cl)cc3)c12	3.41%	
O=[S+]([O-])(Nc1ccccc1)c1ccc(NCc2ccc(Cl)cc2O)cc1	1.97%	
FC(F)(F)c1ccc(-c2nc(-c3nnc4n3CCCCC4)c(C(F)(F)F)o2)cc1	2.16%	
Cc1cc(C)nc(NC(=S)N2CCN(c3ccc([N+](=O)[O-])c4cccnc34)CC2)c1	-1.18%	
Cc1cc(C)nc(NC(=S)N2CCN(c3ccc4nncn4c3)CC2)c1	-7.09%	
O=S(=O)(c1ccc2c(c1)OCCO2)N1CCN(S(=O)(=O)c2ccccc2F)CC1	-3.67%	
Oc1ccc(CNc2ccc(C(F)(F)F)cc2Cl)c2cccnc12	-2.74%	
Cc1cc(C)cc(Cn2ncc3c4sc(C)cc4n(C)c3c2=O)c1	11.8%	
Cc1cc2c(s1)c1cnn(Cc3cccc(F)c3F)c(=O)c1n2C	0.349%	
CN(C)C(=O)C1CCN(c2nc(-c3ccc(Br)cc3)cs2)CC1	-0.667%	
Cc1ccc(-c2ccc(=O)n(CC(=O)NCCc3ccccc3)n2)cc1	0.999%	
O=S(=O)(NCCNc1nc(-c2ccco2)nc2ccccc12)c1ccccc1	-9.7%	
O=C1c2ccccc2C(=O)N1c1noc2ccccc12	3.67%	
